Measurements published in the supplement of paper PMC7156485.
± gives the standard deviation of the averaged measurements.

Columns and labels:
Details in all cases: concentration: 10 µM; 24 h
HCC1569 [1] = experiment: cell number relative to DMSO (% of DMSO); higher = more cells (less growth inhibition / toxicity)
Summary of the method: (§1)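 After 24 h at 37 °C with compounds at 10 µM, in triplicate, HCC1569 and TDF cells were fixed with 3.7% formaldehyde. Immunostaining used a rabbit anti-H1.0 antibody and an AlexaFluor 647 secondary, with DAPI, and six fields per well were imaged at ×10. H1.0 nuclear intensity or cell number is presented as percent of the plate control, from the median of replicates, with HCC1569 values smoothed for positional effects.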

TDF [2] = experiment: as above
Summary of the method: as §1

TDF [3] = experiment: H1.0 immunofluorescence intensity relative to DMSO (% of DMSO); higher = stronger H1.0 induction, active = 120 or more
Summary of the method: as §1

HCC1569 [4] = experiment: H1.0 immunofluorescence intensity relative to DMSO (% of DMSO); higher = stronger H1.0 induction, active = 140 or more
Summary of the method: as §1
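For H1.0 immunofluorescence intensity relative to DMSO in this document: TDF is a line of transformed human dermal fibroblasts of mesenchymal origin.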
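For cell number relative to DMSO in this document: TDF denotes transformed human dermal fibroblasts of mesenchymal origin.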

Compound | cell number (HCC1569 [1]) | cell number (TDF [2]) | H1.0 immunofluorescence intensity (TDF [3]) | H1.0 immunofluorescence intensity (HCC1569 [4])
COc1cc(Cc2cnc(N)nc2N)cc(OC)c1OC [Trimethoprim] | 99 ± 1.6 | 95.9 ± 2.8 | 106 (inactive) | 107 (inactive)
NCCCCCC(=O)O [6-Aminohexanoic acid] | 101 | 116 | 106 (inactive) | 102 (inactive)
Cl.O=C(O)C1=CCCN(CCON=C(c2ccccc2)c2ccccc2)C1 [NO-711 hydrochloride] | 100 | 93.9 | 94.2 (inactive) | 97.9 (inactive)
N#Cc1c(-c2ccccc2)cc(-c2cc(Br)ccc2O)[nH]c1=O [PIM1 Kinase Inhibitor II] | 103 | 105 | 93.5 (inactive) | 114 (inactive)
CCN(CC)CCOC(=O)C1(C2CCCCC2)CCCCC1.Cl [Dicyclomine hydrochloride] | 100 | 96.7 | 99.8 (inactive) | 93.1 (inactive)
COc1cc(Br)c(CC2c3cc(OC)c(OC)cc3CCN2C)cc1OC (racemic) | 99.7 | 98.5 | 97.8 (inactive) | 97.6 (inactive)
O=C(O)C=Cc1cc(Br)c(Br)c(Br)c1Br [Casein Kinase II Inhibitor III, TBCA] | 98.7 | 113 | 92.9 (inactive) | 105 (inactive)
O=C1C(=O)C(c2ccc(O)c(O)c2)Oc2cc(O)cc(O)c21 (stereo not given) [2-(3,4-dihydroxyphenyl)-3,5,7-trihydroxy-4H-chromen-4-one] | 81.2 | 74.4 | 103 (inactive) | 158 (active)
CC(CS)C(=O)N1CCCC1C(=O)O (stereo not given) [Captopril] | 98.4 ± 2.9 | 93.4 ± 4.1 | 97.6 (inactive) | 96.7 (inactive)
Cl.NC(N)=NC(=O)c1nc(Cl)c(N)nc1N [Amiloride hydrochloride] | 99.3 | 100 | 97.6 (inactive) | 96.9 (inactive)
CC(C)=CCc1cc2c(cc1O)oc(=O)c1c3ccc(O)cc3oc21 | 106 | 95.7 | 94.4 (inactive) | 106 (inactive)
N#CC(=Cc1ccc(O)c(O)c1)C(=O)NCCc1ccccc1 [Tyrphostin AG 698] | 84.3 | 91 | 87.8 (inactive) | 119 (inactive)
Cc1cnc(C(=O)O)c[n+]1[O-] [Acipimox] | 100 | 108 | 95.2 (inactive) | 104 (inactive)
O.O=c1c(O)c(-c2ccc(O)cc2O)oc2cc(O)cc(O)c12 | 104 | 94.5 | 100 (inactive) | 98.8 (inactive)
CC(=O)N1CCN(c2ccc(OCC3COC(Cn4ccnc4)(c4ccc(Cl)cc4Cl)O3)cc2)CC1 (stereo not given) [Ketoconazole] | 85.7 ± 11 | 97.3 ± 15 | 101 (inactive) | 118 (inactive)
O=c1c(O)c(-c2ccc(O)c(O)c2)oc2cc(O)ccc12 [Fisetin] | 95.8 | 95.8 | 96 (inactive) | 101 (inactive)
CCCn1c(=O)c2[nH]c(C3CCCC3)nc2n(CCC)c1=O [8-Cyclopentyl-1,3-dipropylxanthine] | 101 | 92.5 | 99.5 (inactive) | 93.7 (inactive)
O=C(O)c1ccc2ccccc2c1O.OCc1cc(C(O)CNCCCCCCOCCCCc2ccccc2)ccc1O (stereo not given) [Salmeterol xinafoate] | 100 | 100 | 97.5 (inactive) | 121 (inactive)
CC(C)C(N)C(=O)OCCOCn1cnc2c(=O)nc(N)[nH]c21 (stereo not given) [Valaciclovir] | 99.8 | 104 | 102 (inactive) | 109 (inactive)
CCCCC1=NC2(CCCC2)C(=O)N1Cc1ccc(-c2ccccc2-c2nn[nH]n2)cc1 | 101 | 99.3 | 101 (inactive) | 88.4 (inactive)
O=[N+]([O-])c1ccc(Nc2nc(N3CCOCC3)nc(N3CCOCC3)n2)cc1 | 96.5 | 99 | 95.8 (inactive) | 102 (inactive)
Cc1ccc(C(=O)Nc2ccc(S(=O)(=O)[O-])c3cc(S(=O)(=O)[O-])cc(S(=O)(=O)[O-])c23)cc1NC(=O)c1cccc(NC(=O)Nc2cccc(C(=O)Nc3cc(C(=O)Nc4ccc(S(=O)(=O)[O-])c5cc(S(=O)(=O)[O-])cc(S(=O)(=O)[O-])c45)ccc3C)c2)c1 [Suramin] | 94.4 | 86.9 | 96.7 (inactive) | 107 (inactive)
O=C1c2c(O)cc(O)cc2O[C@H](c2cc(O)c(O)c(O)c2)[C@H]1O | 95.8 | 99.5 | 98.9 (inactive) | 93.3 (inactive)
NC(Cc1cccc(-c2ccccc2CP(=O)(O)O)c1)C(=O)O (stereo not drawn) [Phenylbenzene-omega-phosphono-alpha-amino acid] | 99.4 | 104 | 89.5 (inactive) | 105 (inactive)
COc1ccc(C=Cc2cc(O)cc(OC3OC(CO)C(O)C(O)C3O)c2)cc1O (stereo not given) [Rhapontin] | 99.2 | 104 | 96 (inactive) | 83.7 (inactive)
